Results reported in PubChem BioAssay AID372 (MTDP, 2006).
About 770 (0.77%) of roughly 100,000 compounds were called active. No stated cut-off is given here; in the data, active means inhibition above about 50%; inactive means the rest. The list comes from a sample in which actives are over-represented; it also holds similar structures and randomly drawn compounds.

These molecules were tested against Gag-Pol polyprotein (Human immunodeficiency virus type 1 group M subtype B (isolate HXB2)) (UniProt P04585) (assay: RNase H inhibition, HIV 1 Gag Pol polyprotein, FRET biochemical assay, screening (AID 372)). Settings: HIV-1 RT RNase H, FRET RNA/DNA substrate fluorescence; at 10 µM; hits give high values.
In the case of `CC(C)(C)c1cc(C(=O)N/N=C\c2ccncc2)n[nH]1`, the inhibition is reported as 3% (inactive). For `O=C(Nc1ccc(-c2nc3ccccc3[nH]2)cc1)c1cc2ccccc2o1`, the inhibition was 51% (active). With `COc1ccccc1CNS(=O)(=O)c1ccc(Cl)cc1` the inhibition was 0% (inactive). `COc1ccc(C(=O)N/C(=C\c2ccc(-c3cccc([N+](=O)[O-])c3)o2)C(=O)NCc2ccncc2)cc1` was tested, and the inhibition was 0% (inactive). With `COc1ccc(NC(=O)/C=C/c2ccc(C)o2)cc1` the inhibition was 21% (inactive). With `CC(=O)/C(=C1\NC(C)(C)Cc2ccccc21)c1ccccc1` the inhibition was 3% (inactive). In the case of `COC(=O)c1c(NC(=O)c2c(F)c(F)c(F)c(F)c2F)sc2c1CCCCC2`, the inhibition is reported as 26% (inactive). In the case of `COc1cc(/C=C(\C#N)c2nc3ccccc3s2)cc(OC)c1O`, the inhibition is reported as 54% (active). For `Cc1c(NC(=S)NC(=O)/C=C/c2ccccc2)cccc1-c1nc2ccccc2o1`, the inhibition was 36% (inactive). `O=C(Nc1cc(C(=O)Nc2ccccc2-c2ccccc2)cc(C(=O)Nc2ccccc2-c2ccccc2)c1)c1ccc([N+](=O)[O-])cc1` was tested, and the inhibition was 19% (inactive). For `CCOc1ccccc1NC(=O)CCCN1C(=O)/C(=C/c2ccc(C)cc2)SC1=S`, the inhibition was 27% (inactive). `CCC1CCCCN1S(=O)(=O)c1ccc(Cl)c([N+](=O)[O-])c1` (configuration not stated) was tested, and the inhibition was 12% (inactive). `Oc1ccc2ccccc2c1CN1CCOCC1` was tested, and the inhibition was 7% (inactive). With `O=C(COc1ccccc1Br)Nc1ccc(Cl)c(Cl)c1` the inhibition was 20% (inactive). `O=C(O)CCCCCN1C(=O)/C(=C/c2ccc(O)c(O)c2)SC1=S` was tested, and the inhibition was 53% (active). For `CCOc1ccc(N(CC(=O)NCCSCc2ccc(C)cc2)S(C)(=O)=O)cc1`, the inhibition was 16% (inactive). In the case of `O=C1Nc2ccccc2NC1C1OC(c2ccccc2)=CC1=O` (configuration not stated), the inhibition is reported as 0% (inactive). In the case of `COc1ccc(Br)cc1/C=C1/SC(N2CCCCC2)=NC1=O`, the inhibition is reported as 14% (inactive). For `CCN1C(=O)/C(=C\c2ccc(O)c(O)c2)SC1=S`, the inhibition was 81% (active). In the case of `Cc1cc(C)c(C#N)c(SCC(=O)c2ccc(O)c(O)c2)n1`, the inhibition is reported as 70% (active). For `NC(=O)c1ccccc1NC(=O)c1cccc([N+](=O)[O-])c1`, the inhibition was 7% (inactive). `COc1cc(NC(=S)NC(=O)c2ccc(C)c(C)c2)ccc1NC(=O)c1cc2ccccc2o1` was tested, and the inhibition was 15% (inactive). For `CCOC(=O)Cc1csc(N/N=C\c2c(Cl)ccc(Cl)c2Cl)n1`, the inhibition was 20% (inactive). With `COc1cc(C(=O)Nc2ccc(Cc3ccncc3)cc2)cc(OC)c1OC` the inhibition was 56% (active). In the case of `CC(=O)c1ccc(N2CCCCC2C)c(F)c1` (configuration not stated), the inhibition is reported as 0% (inactive). In the case of `O=C(CSc1nc2ccc(N3C(=O)c4ccccc4C3=O)cc2s1)Nc1ccc(Br)cc1`, the inhibition is reported as 28% (inactive). In the case of `N#Cc1c(-c2ccccc2)cc(-c2ccco2)c(C#N)c1N`, the inhibition is reported as 18% (inactive). For `CCOC(=O)C1=C(C)NC2=C(C(=O)CC(c3ccc(OC)cc3)C2)C1c1ccc(OC)c(OC)c1` (configuration not stated), the inhibition was 11% (inactive). For `O=C1/C(=C\c2ccc(-c3ccc([N+](=O)[O-])cc3)o2)SC(=S)N1c1ccc(O)cc1`, the inhibition was 52% (active). In the case of `O=[N+]([O-])c1cc2c(cc1C=Nc1cc(Cl)cc(Cl)c1)OCO2`, the inhibition is reported as 5% (inactive). `COc1ccc(-c2n[nH]c(=S)n2N=Cc2ccc(-c3ccccc3)cc2)cc1` was tested, and the inhibition was 45% (inactive). In the case of `Cc1ccc(-c2nc3cc(Cl)ccc3o2)cc1NC(=O)Cc1ccccc1`, the inhibition is reported as 55% (active). In the case of `O=C(/C=C/c1ccc(-c2cc(Cl)cc(Cl)c2)o1)c1ccccc1`, the inhibition is reported as 51% (active). In the case of `C=CCOc1ccc(-c2nc3sc4c(c3c(=O)[nH]2)CCCC4)cc1OC`, the inhibition is reported as 30% (inactive). For `O=C(/C=C/c1ccc(-c2ccc(Cl)cc2Cl)o1)c1ccc(F)cc1`, the inhibition was 27% (inactive). For `CCOC(=O)c1ccc(N=Cc2ccc3c(c2)OCO3)cc1`, the inhibition was 4% (inactive). In the case of `CCOC(=O)C1=C(c2ccccc2)S/C(=C2/C(=S)C(C)(C)N(C(C)=O)c3ccc(OC)cc32)S1`, the inhibition is reported as 22% (inactive). With `Cc1n[nH]c(C)c1Sc1ccc(Cl)cc1` the inhibition was 17% (inactive). With `O=C(COc1ccc(Cl)cc1Br)Nc1ccc2c(c1)OCCO2` the inhibition was 36% (inactive). `O=C(/C=C/c1ccc(-c2ccc(Cl)c(Cl)c2)o1)c1ccco1` was tested, and the inhibition was 2% (inactive). `O=C1C(=Cc2ccc(Oc3ccc(C(F)(F)F)cc3[N+](=O)[O-])c(Cl)c2)C(=O)c2ccccc21` was tested, and the inhibition was 16% (inactive). For `COc1cc(/C=N/N=C2/NC(=O)C(CC(=O)Nc3cccc(Cl)c3Cl)S2)ccc1O` (configuration not stated), the inhibition was 5% (inactive). With `O=C(/C=C/c1cc(Br)cs1)Nc1ccccc1` the inhibition was 11% (inactive). In the case of `CC(=O)Nc1ccc(N2C(=O)c3cccc4c(C(=O)c5ccccc5)ccc(c34)C2=O)cc1`, the inhibition is reported as 20% (inactive). In the case of `O=[N+]([O-])c1cccc(-n2nncc2C23CC4CC(CC(C4)C2)C3)c1`, the inhibition is reported as 19% (inactive). With `Cc1ccc(-n2c(C)cc(C=C3C(=O)NC(=S)NC3=O)c2C)cc1C` the inhibition was 19% (inactive). `C=CCN1C(=O)/C(=C\c2ccc(I)o2)C(=O)NC1=S` was tested, and the inhibition was 27% (inactive). In the case of `O=C(NC(=S)Nc1cccc(-c2nc3cc(Cl)cc(Cl)c3o2)c1)c1ccc(Cl)cc1`, the inhibition is reported as 11% (inactive). For `O=C(Nc1nnc(CSCc2ccc(Cl)cc2Cl)s1)Nc1ccc(Cl)cc1Cl`, the inhibition was 33% (inactive). In the case of `CCN(CC)c1ccc(C(=O)Nc2cc(Cl)cc(Cl)c2)cc1`, the inhibition is reported as 20% (inactive). For `CC1=NN(C(=O)c2cccc(O)c2)C(O)(c2ccc(Br)cc2)C1` (configuration not stated), the inhibition was 8% (inactive). `CC(=O)N(C1=C(N(C)C)C(=O)c2ccccc2C1=O)c1ccc(Br)cc1` was tested, and the inhibition was 1% (inactive). With `Cc1csc(N/N=C/c2cccc(OCc3ccccc3)c2)n1` the inhibition was 19% (inactive). `COc1ccc(OC)c(C(=O)N/N=C/c2ccccn2)c1` was tested, and the inhibition was 3% (inactive). In the case of `COc1ccc(/C=C2\SC(=S)N(Nc3ccccc3)C2=O)cc1OC`, the inhibition is reported as 55% (active). `CCOC(=O)C1=C(c2ccccc2)OC(N)=C(C#N)C1c1cccs1` (configuration not stated) was tested, and the inhibition was 15% (inactive). With `CCN(CC)c1ccc(-n2c(O)c(C3=c4ccccc4=NC3=O)sc2=S)cc1` the inhibition was 50% (active). In the case of `NC(=O)N=Nc1c(O)[nH]c2ccc(I)cc12`, the inhibition is reported as 5% (inactive). With `NC(=O)Cn1cc(/C=C2/C(=O)NC(=O)N(Cc3ccco3)C2=O)c2ccccc21` the inhibition was 0% (inactive). For `CCCC(=O)Nc1sc(C(=O)N(CC)CC)c(C)c1C(=O)OC`, the inhibition was 24% (inactive). For `COc1ccc(N(CC(=O)NCCSCc2ccccc2Cl)S(C)(=O)=O)cc1`, the inhibition was 22% (inactive). For `Cc1ccc(N2C(=O)/C(=C/c3ccc(F)cc3)SC2=S)cc1C`, the inhibition was 6% (inactive).
